Unmarked numbers belong to inactive results. Active and inactive are the calls of the source. Calls come from the whole dose curve.
% is set by controls: 0 for no effect and ±100 for the full control effect.

The nature of this assay: qHTS assay to identify small molecule agonists of the estrogen related receptor (ERR) signaling pathway from Tox21 library (AID 1224849). Note: nearly all actives have a fitted effect of over 15% in size. Conditions: ERR reporter cell line, ONE-Glo luciferase, 18 h; at 92.4 µM (top of the series) unless noted. The text has this:
National Center for Advancing Translational Sciences [NCATS]
NIH Chemical Genomics Center [NCGC]
U.S. Environmental Protection Agency [EPA]
National Institutes of Environmental Health Sciences [NIEHS]
National Toxicology Program [NTP]
Estrogen related receptors (ERRs), the first orphan nuclear receptors discovered, play an important role in the control of cellular energy metabolism. ERRs are required for high-energy production in response to the environmental challenges. ERR-alpha was also identified as an adverse marker for breast cancer progression; ERR-alpha-positive tumors have a poor prognosis. To screen and to identify environmental compounds that perturb the ERR signaling pathways could provide valuable information for potential therapeutic or preventive measures in the treatment of metabolic disease. For identifying ERR agonists, ERR cell line (provided by NTP) has been used to screen Tox21 10K library.
The ERR cells were dispensed at 2,000 cells/5 ul/well in 1536-well white plates using a Multidrop dispenser. After the assay plates were incubated at a 37 C/5% CO2 incubator for 6 hours, 23 nL of compounds dissolved in DMSO, positive and negative controls or DMSO only was transferred to the assay plate by a pin tool. The plates were incubated at 37 C for 18 hours. 4 ul/well of One-Glo reagent was added into the assay plates using a Flying Reagent Dispenser. After 30-minute incubation at room temperature, the luminescence intensity in the plates was measured using a ViewLux plate reader.
Background: qHTS replaces the single test concentration by a dilution series.
Regarding `CCNc1nc(N)nc(Cl)n1`, the activity change, positive = activation is 3.57%.

For the compound `CCCCCCCC(=O)OCCCCCC`, the activity change, positive = activation was -7.04%.

In the case of `[Cl][Nd]([Cl])[Cl]`, the activity change, positive = activation was -6.02%.

Turning to `CCC1CCC(CCC(=O)O)C1` (stereo not given), the activity change, positive = activation was -14.4%.

For the compound `CNCc1ccc(NC(=O)c2c[nH]c3c2C(=O)CCC3)cc1`, the activity change, positive = activation was -17.3%.

With `O=C1c2ccccc2C(=O)c2c(O)ccc(O)c21`, the activity change, positive = activation was -2.45%.

Regarding `CCN(CC)CCOc1ccccc1C(=O)CCc1ccccc1`, the activity change, positive = activation is -25.9% [at 42.5 µM].

As for `CC(C)C(O)C(C)(C)CO` (stereo not given), the activity change, positive = activation was -71.7%.

On to `CC(CO)(CO)C(=O)O`, for which the activity change, positive = activation is -0.0649%.

Regarding `CC(=O)NNC(C)=O`, the activity change, positive = activation is 2.66%.

Take `CCN(Cc1cccc(S(=O)(=O)O)c1)c1ccc(C(=C2C=CC(=[N+](CC)Cc3cccc(S(=O)(=O)O)c3)C=C2)c2ccc(O)cc2S(=O)(=O)[O-])cc1`: the activity change, positive = activation was -59.2% [at 42.5 µM].

Consider `CC1CCc2nccnc21` (stereo not given), for which the activity change, positive = activation is 3.13%.

`CC(C)CC(O)CC(C)C`: the activity change, positive = activation was 2.06%.

Turning to `CCN(Cc1cccc(S(=O)(=O)O)c1)c1ccc(C(=C2C=CC(=[N+](CC)Cc3cccc(S(=O)(=O)O)c3)C=C2)c2ccccc2S(=O)(=O)[O-])cc1`, the activity change, positive = activation was -48.9% [at 42.5 µM].

For the compound `ClC1=C(Cl)C1(Cl)Cl`, the activity change, positive = activation is 7.16%.

Regarding `CC1CCC(C(C)CS)CC1S` (stereo not given), the activity change, positive = activation was 4.8%.

For the compound `CC(O)Cn1cnc2c1c(=O)n(C)c(=O)n2C` (stereo not given), the activity change, positive = activation was 0.481% [at 42.5 µM].

Consider `COc1ccc(-c2cc(C(F)F)nn2-c2ccc(S(N)(=O)=O)cc2)cc1F`, for which the activity change, positive = activation is -17.4% [at 42.5 µM].

As to `CC(CCc1ccc(O)cc1)NCCc1ccc(O)c(O)c1` (stereo not given), the activity change, positive = activation was -12.3% [at 42.5 µM].

Take `CC12CC3CC(C)(C1)CC(N)(C3)C2`: the activity change, positive = activation was -0.576% [at 42.5 µM].

As for `Nc1c(Cl)cc(Cl)cc1[N+](=O)[O-]`, the activity change, positive = activation was -2%.

Take `O=C(O)c1ccc(O)cc1O`: the activity change, positive = activation was -9.45%.

`O=C(O)c1cccc(Oc2ccccc2)c1`: the activity change, positive = activation was -1.12%.

In the case of `CC/C=C\C/C=C\C/C=C\CCCCCCCC(=O)OCC`, the activity change, positive = activation is -28.4%.

Turning to `CCCCOC(=O)CCCCC(=O)OCCCC`, the activity change, positive = activation was -0.363%.

Turning to `O=C(O)CCS`, the activity change, positive = activation was 4.53%.

Take `CCN(CC)c1ccc(C(=C2C=CC(=[N+](CC)CC)C=C2)c2ccc(S(=O)(=O)O)cc2S(=O)(=O)[O-])cc1`: the activity change, positive = activation was -60.1%.

`COC1CCC=CO1` (stereo not given): the activity change, positive = activation was 5.99%.

Turning to `N[C@@H](Cc1cc(I)c(O)c(I)c1)C(=O)O`, the activity change, positive = activation is 2.55% [at 42.5 µM].

Take `COc1cc(NC(C)CCCN)c2ncccc2c1` (stereo not given): the activity change, positive = activation was -9.72% [at 42.5 µM].

For the compound `CC(C)(C)S`, the activity change, positive = activation is 4.53%.

Turning to `C1=CCC2CC=CC2C1` (stereo not given), the activity change, positive = activation is 1.2%.

Regarding `Cc1c(C2(c3cc(Br)c(O)c(Br)c3C)OS(=O)(=O)c3ccccc32)cc(Br)c(O)c1Br`, the activity change, positive = activation was -68%.

On to `COC(C)(C)OC`, for which the activity change, positive = activation is 2.58%.

As for `COc1ccc(C(=O)NCc2ccc(OCCN(C)C)cc2)cc1OC`, the activity change, positive = activation is -0.159% [at 42.5 µM].

As to `Cc1c[nH]c2ccccc12`, the activity change, positive = activation was 0.349% [at 42.5 µM].

For the compound `O=C(Oc1ccccc1)c1ccc2ccccc2c1O`, the activity change, positive = activation was 116% (active).

With `CCO[Si](C)(CCCOCC1CO1)OCC` (stereo not given), the activity change, positive = activation was 0.152%.

With `CCCCCCCCCCCSCC(=O)O`, the activity change, positive = activation is -19.7%.

In the case of `O=C(O)c1cc(Cl)cc(Cl)c1O`, the activity change, positive = activation was 0.37%.

Source of the values: PubChem BioAssay (Tox21).
